The text below walks through data of PubChem BioAssay (NCATS).

Several values for one entry are separate records, joined by “and”; a condition that tells them apart may be missing. Identical values can stand only once. Records with an inconclusive call do not appear. Activity calls are given as the source filed them. Unless noted, calls follow the shape of the dose curve; as a rule, active = well fitted curve in either direction with a large enough effect (not every such curve was filed as active); inconclusive = small, poorly fitted or top-dose-only effect, or another doubt; inactive = flat fitted curve, though single readings scatter.

The nature of test [1]: AP1 Signaling Pathway (AID 357).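 Also: ME-180 reporter cells stimulated with EGF at its EC50 level; % is scaled to controls: 0 for no effect and ±100 for the full control effect.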 The procedure, abridged: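 A ratiometric CCF4 readout (405 nm excitation; 460 and 530 nm emission) quantified AP-1-driven beta-lactamase in ME-180 cells after 5 h with compound and EC50 EGF; AC50 values were derived for activators and inhibitors.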
A short description of test [2]: NFAT Signaling Pathway (AID 444).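 Also: carbachol stimulus at about its EC50 of 1 µM final; % is scaled to controls: 0 for no effect and ±100 for the full control effect.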 The settings on record: Jurkat NFAT-bla M1, carbachol, beta-lactamase ratio, 5 h; at 17.2 µM (top of the series) unless noted. The procedure, abridged:
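Jurkat cells carrying an NFAT-driven β-lactamase reporter and co-transfected muscarinic M1 receptor were treated with compound plus carbachol (1 uM final, an EC50 level) for 5 h at 37 °C. CCF4 loading followed for 1 h at RT; 460/530 nm ratio gave %activity.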

A short description of test [3]: Stat Signaling Pathway (AID 446).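 Also: ME-180 cervical cancer cells given 40 pM IL-6 alongside compound; SIE-controlled beta-lactamase reporter measured as 460/530 nm FRET emission ratio; % is scaled to controls: 0 for no effect and ±100 for the full control effect.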 An outline of the steps: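 Overnight-plated ME-180 cells bearing a STAT Inducible Element beta-lactamase reporter; 5 h co-exposure to compound and 40 pM IL-6; values normalized to 300 pM IL-6 and 125 nM JAK inhibitor controls.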
The target in test [4] is Glucocorticoid receptor (Homo sapiens) (UniProt P04150). Kind of test: GR-GFP Redistribution (AID 450;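 active = compounds whose dose series gives a full or clear partial fitted curve of increased nuclear translocation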; also: potency is read from the fitted curve at half-maximal effect). The settings on record: U2OS GR-GFP nuclear translocation, laser cytometry, 2 h.
Test [5] has the same target. Kind of test: GR-EFC Redistribution (AID 451; calls by dose curve; also: potency is read from the fitted curve at half-maximal effect). Conditions: CHO-K1 GR-EFC translocation, beta-gal luminescence, 2 h. The procedure, abridged:
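CHO-K1 cells stably expressing nuclear-localized β-gal enzyme acceptor and GR fused C-terminally to the enzyme donor fragment; ligand-driven nuclear translocation restores β-gal by complementation. Compounds titrated up to 46 uM final, 2 h at 37 °C; luminescence read.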

Test [6] deals with Mitogen-activated protein kinase 10 (Mus musculus) (UniProt Q61831). Kind of test: JNK3 AlphaScreen Assay (AID 530).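 Also: kinase came from lysate of stimulated human HepG2 cells; signal reports phosphorylation of biotinylated GST-cJun 1-79 at Ser73 with 10 µM ATP; % is scaled to controls: 0 for no effect and ±100 for the full control effect.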 The procedure, abridged: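 Phosphorylation of biotinylated GST-cJun(1-79) at Ser73 is measured by AlphaScreen proximity luminescence. Enzyme is JNK3 in HepG2 lysates activated with interleukin-1beta and tumor necrosis factor alpha; ATP is 10 uM final.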
The target of test [7] is 3',5'-cyclic-AMP phosphodiesterase 4B (Homo sapiens) (UniProt Q07343). Kind of test: qHTS Assay for Inhibitors of PDE-IV (AID 607; active = well fitted activation curve with a large enough effect in the main read-out, with a control signal flat, not every such curve was filed as active; also: % of control where 0% means no effect). The procedure, abridged:
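Live HEK293 cells with a modified cyclic nucleotide-gated (CNG) channel report intracellular cAMP via membrane-potential dye fluorescence (ex 535/em 590 nm). Endogenous PDE-IV was targeted. Compounds were tested at up to 22.9 uM final; RO 20-1724 100 uM served as control.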

Test [8] in a line: qHTS Assay for Lipid Storage Modulators (AID 1519; calls by dose curve). Conditions: Drosophila S3 cells, BODIPY lipid droplet/cell ratio, laser cytometry, cells loaded with oleic acid; for activity change, negative = inhibition: at 25.7 µM (top of the series). The procedure, abridged: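 Cells seeded at 5,000 per well were treated with compounds over a concentration series and loaded with oleic acid (400 uM, as added). Lipid droplet fluorescence (488 nm excitation, 500-530 nm channel) was read by laser-scanning cytometry and normalized to 20 uM Triacsin C.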

In test [9] the target is Ubiquitin carboxyl-terminal hydrolase 1 (Homo sapiens) (UniProt O94782). Kind of test: Inhibitors of USP1/UAF1: Pilot qHTS (AID 504865; active = well fitted inhibition curve with a large enough effect;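 also: rhodamine fluorescence freed from ubiquitin-rhodamine substrate followed over time; top concentration of the series differs between compounds; % is scaled to controls: 0 for no effect and ±100 for the full control effect; nearly all actives have a fitted effect of over 35% in size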). The procedure, abridged:
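Kinetic fluorescence assay: 1nM USP1/UAF1, 15 min compound preincubation, then 150nM Ub-Rho; 480/540 nm.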

In test [10] the target is Luciferin 4-monooxygenase (Photinus pyralis) (UniProt P08659). Kind of test: Biochemical firefly luciferase enzyme assay for NPC (AID 624030; active = well fitted inhibition curve with a large enough effect;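 also: purified P. pyralis luciferase at 10 nM with luciferin and ATP substrate; 0% = DMSO and -100% = full luciferase inhibition by PTC124 control; nearly all actives have a fitted effect of over 70% in size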). An outline of the steps:
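Counter-screen for direct inhibition of the luciferase enzyme by approved-drug library compounds, run at 10 nM enzyme in 50 mM Tris acetate (final). Luminescence was read within 5 min of enzyme-buffer addition and normalized to PTC124 versus DMSO (0%).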

A short description of test [11]: qHTS profiling for inhibitors of Plasmodium falciparum proliferation (AID 504749; active = well fitted inhibition curve with a large enough effect;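 also: 0% = DMSO vehicle and full inhibition = artemisinin control; nearly all actives have a fitted effect of over 60% in size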). Conditions: P. falciparum in erythrocytes, SYBR Green DNA, 72 h, at 12.8 µM (top of the series). The procedure, abridged:
(§1)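 Quantitative HTS: compounds pinned into medium, infected erythrocytes added (0.3% parasitemia, 2.5% hematocrit), 72 h culture at 37 C under 5% CO2. Saponin/Triton lysis with SYBR Green I, overnight RT, then fluorescence read.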

The test system of another test is C2A. The description is as above. The settings on record: P. falciparum in erythrocytes, SYBR Green DNA, 72 h; series mostly up to 12.8 µM. The procedure, abridged:
as §1

The test system of the next test is CP217. Described as above. The settings on record: P. falciparum in erythrocytes, SYBR Green DNA, 72 h; series mostly up to 12.8 µM. An outline of the steps: as §1
For another test, the system named is CP238. The test is described as above. Conditions: P. falciparum in erythrocytes, SYBR Green DNA, 72 h; series mostly up to 12.8 µM. The procedure, abridged:
as §1

In another test the test system is CP250. The description is as above. Conditions: P. falciparum in erythrocytes, SYBR Green DNA, 72 h; series mostly up to 12.8 µM. An outline of the steps: as §1
The subject of another test is CP252. The test is described as above. The settings on record: P. falciparum in erythrocytes, SYBR Green DNA, 72 h; series mostly up to 12.8 µM. An outline of the steps:
as §1

The next test deals with FAB9. The test is described as above. Conditions: P. falciparum in erythrocytes, SYBR Green DNA, 72 h; series mostly up to 12.8 µM. An outline of the steps:
as §1

The subject of the next test is HB3. Described as above. The settings on record: P. falciparum in erythrocytes, SYBR Green DNA, 72 h; series mostly up to 12.8 µM. The procedure, abridged:
as §1

The test system of a further test is SC27B. The description is as above. Conditions: P. falciparum in erythrocytes, SYBR Green DNA, 72 h; series mostly up to 12.8 µM. An outline of the steps: as §1
Setting [12] is: measured here: cell count channel max response.
Setting [13] is: measured here: lipid channel max response.

3',5'-cyclic-AMP phosphodiesterase 4B (Homo sapiens), sequence (Q07343 whole entry, looked up): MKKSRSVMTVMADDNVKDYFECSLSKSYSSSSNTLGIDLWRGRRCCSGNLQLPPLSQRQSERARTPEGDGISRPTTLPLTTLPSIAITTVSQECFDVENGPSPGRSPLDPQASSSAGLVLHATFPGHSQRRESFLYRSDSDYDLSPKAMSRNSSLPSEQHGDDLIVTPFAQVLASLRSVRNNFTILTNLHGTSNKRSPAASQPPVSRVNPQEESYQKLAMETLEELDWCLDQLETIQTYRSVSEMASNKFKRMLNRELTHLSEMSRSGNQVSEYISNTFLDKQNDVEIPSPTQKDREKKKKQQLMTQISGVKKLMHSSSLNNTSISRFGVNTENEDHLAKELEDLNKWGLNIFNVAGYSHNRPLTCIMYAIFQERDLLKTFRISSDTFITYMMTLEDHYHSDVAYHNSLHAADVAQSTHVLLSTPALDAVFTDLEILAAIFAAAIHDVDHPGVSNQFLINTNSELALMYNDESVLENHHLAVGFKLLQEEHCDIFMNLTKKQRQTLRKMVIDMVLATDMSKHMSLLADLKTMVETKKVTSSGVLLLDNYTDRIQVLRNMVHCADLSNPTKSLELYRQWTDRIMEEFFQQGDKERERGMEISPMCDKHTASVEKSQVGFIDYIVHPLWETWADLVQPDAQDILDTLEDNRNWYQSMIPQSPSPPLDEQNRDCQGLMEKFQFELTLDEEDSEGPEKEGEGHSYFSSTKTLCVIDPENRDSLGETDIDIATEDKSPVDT
Ubiquitin carboxyl-terminal hydrolase 1 (Homo sapiens), sequence (O94782 whole entry, looked up): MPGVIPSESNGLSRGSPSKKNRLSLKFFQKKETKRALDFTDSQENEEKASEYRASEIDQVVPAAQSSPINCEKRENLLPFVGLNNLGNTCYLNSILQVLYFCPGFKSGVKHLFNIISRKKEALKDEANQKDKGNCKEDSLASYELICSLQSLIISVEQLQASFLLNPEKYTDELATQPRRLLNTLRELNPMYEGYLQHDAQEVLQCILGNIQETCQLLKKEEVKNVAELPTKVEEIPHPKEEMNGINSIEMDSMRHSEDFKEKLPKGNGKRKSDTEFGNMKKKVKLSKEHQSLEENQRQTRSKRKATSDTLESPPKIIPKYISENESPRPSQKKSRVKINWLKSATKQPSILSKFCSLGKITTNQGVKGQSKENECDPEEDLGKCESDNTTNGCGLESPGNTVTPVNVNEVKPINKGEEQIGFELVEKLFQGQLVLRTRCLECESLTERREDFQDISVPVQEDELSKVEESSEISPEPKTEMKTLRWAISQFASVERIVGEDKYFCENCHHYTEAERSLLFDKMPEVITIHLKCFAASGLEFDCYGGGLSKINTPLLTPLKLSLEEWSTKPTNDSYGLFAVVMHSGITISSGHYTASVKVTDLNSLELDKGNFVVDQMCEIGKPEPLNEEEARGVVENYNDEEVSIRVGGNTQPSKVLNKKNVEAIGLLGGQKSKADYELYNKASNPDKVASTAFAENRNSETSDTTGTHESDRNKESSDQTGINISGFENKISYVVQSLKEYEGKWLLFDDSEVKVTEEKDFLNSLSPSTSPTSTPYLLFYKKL
Glucocorticoid receptor (Homo sapiens), sequence (P04150 whole entry, looked up): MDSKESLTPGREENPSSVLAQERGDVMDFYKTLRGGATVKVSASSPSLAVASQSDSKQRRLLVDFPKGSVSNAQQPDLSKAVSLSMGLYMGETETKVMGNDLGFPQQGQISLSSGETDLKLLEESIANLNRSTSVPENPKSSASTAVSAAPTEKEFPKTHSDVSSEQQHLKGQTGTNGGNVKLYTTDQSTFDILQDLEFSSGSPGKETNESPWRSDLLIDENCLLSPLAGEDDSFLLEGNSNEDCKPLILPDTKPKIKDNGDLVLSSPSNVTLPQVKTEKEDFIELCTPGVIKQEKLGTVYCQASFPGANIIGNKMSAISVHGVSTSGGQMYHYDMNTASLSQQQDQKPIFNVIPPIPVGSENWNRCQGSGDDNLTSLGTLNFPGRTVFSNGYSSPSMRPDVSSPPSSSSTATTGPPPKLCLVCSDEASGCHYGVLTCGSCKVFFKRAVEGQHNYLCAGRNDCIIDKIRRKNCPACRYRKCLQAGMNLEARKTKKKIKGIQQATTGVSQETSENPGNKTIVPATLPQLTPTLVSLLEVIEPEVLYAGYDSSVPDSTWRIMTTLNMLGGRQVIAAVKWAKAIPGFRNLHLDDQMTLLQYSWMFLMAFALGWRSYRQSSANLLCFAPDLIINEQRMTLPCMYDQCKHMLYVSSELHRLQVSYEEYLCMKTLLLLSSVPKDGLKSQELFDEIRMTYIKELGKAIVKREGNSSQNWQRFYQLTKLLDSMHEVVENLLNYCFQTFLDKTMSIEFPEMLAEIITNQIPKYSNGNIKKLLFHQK
Luciferin 4-monooxygenase (Photinus pyralis), sequence (P08659 whole entry, looked up): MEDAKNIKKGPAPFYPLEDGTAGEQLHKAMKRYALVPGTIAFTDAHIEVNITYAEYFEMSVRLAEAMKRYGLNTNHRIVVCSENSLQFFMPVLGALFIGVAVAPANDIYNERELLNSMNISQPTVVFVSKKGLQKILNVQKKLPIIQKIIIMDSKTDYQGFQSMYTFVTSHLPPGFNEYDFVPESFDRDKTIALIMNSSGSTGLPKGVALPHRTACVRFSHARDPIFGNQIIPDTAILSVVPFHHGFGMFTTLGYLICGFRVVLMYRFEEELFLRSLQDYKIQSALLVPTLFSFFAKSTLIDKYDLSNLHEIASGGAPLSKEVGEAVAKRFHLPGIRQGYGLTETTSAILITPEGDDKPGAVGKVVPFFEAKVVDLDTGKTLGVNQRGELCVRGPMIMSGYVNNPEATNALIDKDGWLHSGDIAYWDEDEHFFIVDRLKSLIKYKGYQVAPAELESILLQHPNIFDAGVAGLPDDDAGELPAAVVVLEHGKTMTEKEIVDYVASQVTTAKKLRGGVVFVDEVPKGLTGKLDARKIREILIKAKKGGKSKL

For the molecule `COc1ccc([C@@H]2CC(=O)c3c(O)cc(O)cc3O2)cc1O`, the outcome in test [1], in [3] and in test [7] was inactive. Moreover, the values for the activity change, negative = inhibition in test [2] and in test [8] were -2.52% (inactive) and 0.892% (inactive), respectively. Moreover, the Potency is > 20.6 µM (inactive) and > 46 µM (inactive) in test [4]; > 20.6 µM (inactive) and > 46 µM (inactive) in test [5]. Further, the Potency result in test [6] and in [9] was “inactive” each time. The max response in test [8] (setting [12]) is -5.78%; in test [8] (setting [13]), -2.83%.

For the molecule `CC(=O)S[C@H]1CC2=CC(=O)CC[C@@]2(C)[C@H]2CC[C@@]3(C)[C@H](CC[C@]34CCC(=O)O4)[C@@H]12`, the outcome in test [1], in [3] and in [7] was inactive. Moreover, the activity change, negative = inhibition in test [2] is -8.69% (inactive); in test [8] it was -7.24% (inactive). Besides, the Potency is 2.45 µM (active) in test [4] and > 20.6 µM (inactive) in [5]. Moreover, the Potency result in test [6] and in test [9] was “inactive” each time. Further, the max response in [8] (setting [12]) and in test [8] (setting [13]) was -20.4% in each case.

In the case of `COc1cc(OC)c2c(c1Cl)O[C@@]1(C2=O)[C@H](C)CC(=O)C[C@@H]1OC`, the result in [1] and in test [3] was inactive. The activity change, negative = inhibition was -1.63% (inactive) in [2] and -1.85% (inactive) in test [8]. For the same molecule, the Potency in [4] and in test [5] was > 20.6 µM (inactive) each time. The Potency entry in [6] and in test [9] was “inactive” throughout. For the same molecule, the max response in test [8] (setting [12]) is -13.8%; in [8] (setting [13]), -15.1%.

Take `CC(C)(C)NC[C@H](O)COc1cccc2c1C[C@@H](O)[C@@H](O)C2`: the result in test [1], in [3] and in test [7] was inactive. Besides, the activity change, negative = inhibition in test [2] was -3.7% (inactive); in test [8], -2.96% (inactive). For the same molecule, in test [5], the Potency is > 20.6 µM (inactive). Further, the max response in [8] (setting [12]) is -8.96%; in test [8] (setting [13]), -13.2%. Besides, the Potency result (in [9]; in test [10]; with C2A; in the test on CP217; in the test with CP238; in the test on CP250) was “inactive” throughout. Besides, the Potency entry in the test on CP252, with FAB9, in the test with HB3 and in the test with SC27B was “inactive” throughout. Besides, the activity, negative = inhibition was 4.79% (inactive) in test [11] (parasite line A) and 2.07% (inactive) in [11] (parasite line B).

`C[C@H](O)Cn1cnc2c1c(=O)n(C)c(=O)n2C`: the molecule was called inactive in [1] and in [3]. The activity change, negative = inhibition in [2] is 18.8% (inactive); in test [8], 0.562% (inactive). Besides, the Potency result (in test [6]; in [9]; in test [10]; in the test on C2A; in the test with CP217; in the test with CP238) was “inactive” each time. In addition, the Potency result with CP250, with CP252, with FAB9, with HB3 and in the test with SC27B was “inactive” each time. The values for the max response in test [8] (setting [12]) and in [8] (setting [13]) were -2.3% and -3.77%, respectively. Also, the activity, negative = inhibition was 7.57% (inactive) in [11] (parasite line A) and -0.935% (inactive) in test [11] (parasite line B).

For the molecule `O=C1OCCN1/N=C\c1ccc([N+](=O)[O-])o1`, the call in test [1], in [3] and in test [7] was inactive. Besides, the activity change, negative = inhibition was -2.86% (inactive) in [2] and -2% (inactive) in test [8]. Besides, the Potency in test [4] and in [5] was > 20.6 µM (inactive) throughout. The Potency entry in [6] and in test [9] was “inactive” in each case. The results for the max response in [8] (setting [12]) and in test [8] (setting [13]) were -13.3% and -14.3%, respectively.

On to `COC(=O)[C@@H]1[C@@H]2C[C@H]3c4[nH]c5cc(OC)ccc5c4CCN3C[C@@H]2C[C@H](OC(=O)c2cc(OC)c(OC)c(OC)c2)[C@H]1OC`, for which the outcome in test [1], in test [3] and in test [7] was inactive. The activity change, negative = inhibition is -10.5% (inactive) in test [2] and -6.07% (inactive) in test [8]. Further, the Potency in test [5] is > 20.6 µM (inactive). Besides, the Potency result in test [6] is “inactive”. Also, the max response was -5.3% in [8] (setting [12]) and -12.8% in test [8] (setting [13]).
